These results are taken from PubChem BioAssay (Tox21).

The structures appear in SMILES notation. Records with an inconclusive call do not appear. Entries that show only a call come without a potency. Activity calls are given as the source filed them. The call rests on the fitted dose curve; in most records, active means well fitted activation curve with a large enough effect in the signal ratio in the repeat runs (not every such curve was filed as active); inconclusive means weak or mixed curves; inactive means flat fitted curve, though single readings scatter; the % refers to the signal ratio.
Potency means the concentration at half of the fitted maximal effect.

The nature of this assay: qHTS assay to identify small molecule agonists of H2AX (AID 1224845). The note with it: CHO-K1 phospho-H2AX Ser139 HTRF, 3 h; series mostly up to 154 µM. From the text: National Center for Advancing Translational Sciences [NCATS]
NIH Chemical Genomics Center [NCGC]
U.S. Environmental Protection Agency [EPA]
National Institutes of Environmental Health Sciences [NIEHS]
National Toxicology Program [NTP]
U.S. Food and Drug Administration [FDA]
HTRF phospho-H2AX (Ser139) assay (Cisbio Bioassays, US) enables the quantitative detection of the histone variant H2AX when phosphorylated on serine 139. When double-stranded DNA breaks, either by ionizing radiation or endogenous physiological processes, H2AX becomes phosphorylated at Ser139. This phospho-Ser139 serves as a sensitive biomarker for the detection of such breaks, localizing the site of DNA repair. So, HTRF phospho-H2AX Ser139 is a pertinent assay to study genome stability, the cell cycle, DNA repair, and it serves as a biomarker for cancer, and to understand aging. Wild type CHO-K1 cells were used to identify the inducers of Phospho-H2AX Ser 139 from the Tox21 10K compound collections.
Tox21 Assay Protocol Summary:
The CHO-K1 cells suspended in culture medium containing 10% FBS were dispensed at 1000 cells/ 3 ul/well in 1536-well white wall/solid bottom plates (Greiner Bio-One North America, NC) using a Multidrop Combi (Thermo Fisher Scientific Inc., Waltham, MA). After the assay plates were incubated at 37C overnight, 23 nl of compounds at 15 concentrations (from 5-48 columns) or positive control (from 1 to 4 columns) were transferred to the assay plates using a Pintool station (Wako, San Diego, CA) into each well resulting in a final DMSO concentration of 0.76%. After 3hr incubation at 37C, 1 uL/well Supplemented Lysis buffer (diluted 100 fold blocking reagent in lysis buffer) (HTRF Phospho-H2A.X (S139) Assay kit from Cisbio US Inc., Bedford, MA) was added using a Flying Reagent Dispenser (FRD) (Aurora Discovery, CA). After 10sec spin at 1000 rpm in a plate centrifuge, the assay plates were incubated at room temperature for 30 min. Then followed by the addition of 1 uL/well detection buffer (containing a mixture of two antibodies, one labeled with cryptate, Anti pH2AX (S139)-K and another labeled with d2, Anti H2AX-d2) using FRD. After incubation at room temperature for 24 hr, the time resolved fluorescence at excitation 320 nm and emissions at 665 nm and 620 nm was measured using an Envision plate reader (PerkinElmer, Waltham, MA).
With `O=C(O)c1ccco1`, the Potency result was “inactive”.

`COC(C)(C)CCO`: the Potency entry was “inactive”.

Regarding `OC(C#CCN1CCCC1)(c1ccccc1)c1ccccc1`, the Potency result was “inactive”. `CC(=O)[O][Al][O]C(C)=O`: the Potency result is “inactive”. For the compound `O=S(=O)(Oc1ccc(Cl)cc1)c1ccccc1`, the Potency entry is “inactive”.

In the case of `CCOC(=O)C(O)c1ccccc1` (stereo not given), the Potency entry was “inactive”. `C=CC(=O)OCCOCCOC(=O)C=C`: the Potency was 56.9 µM (active). Regarding `Clc1ccc(Cn2c(CN3CCCC3)nc3ccccc32)cc1`, the Potency result is “inactive”.

Turning to `CN1Cc2cc(C(=O)N3CCC(C4CCNCC4)CC3)ccc2NC(CC(=O)O)C1=O` (stereo not given), the Potency entry was “inactive”. Still for that read-out and setting: with `COc1ccnc(CS(=O)c2nc3ccc(OC(F)F)cc3[nH]2)c1OC` (stereo not given) the entry was “inactive”; with `CCCCOC(=O)CCCCCCCC(=O)OCCCC`, “inactive”. As for `CC1OC(=O)C(C)OC1=O` (stereo not given), the Potency entry was “inactive”. The same measure, in the same setting: to `Nc1ccc(S(=O)(=O)Nc2ccccc2)cc1` belongs “inactive”. For the compound `C/C=C/C(=O)CC`, the activation (H2AX phosphorylation) is -0.233% [at 31.6 µM] (inactive). Take `CC(=O)c1cccc([N+](=O)[O-])c1`: the Potency entry was “inactive”. With `Cc1oc2c(NC(=O)c3c(Cl)cccc3Cl)cccc2c1C(C)(C)O`, the Potency result is “inactive”. Turning to `COC(C)OC`, the Potency result was “inactive”. `CCC(=O)O[C@]1(C(=O)CCl)[C@@H](C)C[C@H]2[C@@H]3CCC4=CC(=O)C=C[C@]4(C)[C@@]3(F)[C@@H](O)C[C@@]21C`: the Potency result was “inactive”. For the compound `O=C(Cl)c1cc(C(=O)Cl)cc(C(=O)Cl)c1`, the Potency entry is “inactive”. On the same count and under the same terms, with `CC(C)(CO)[N+](=O)[O-]` the entry was “inactive”.

For the compound `COc1cc2nc(N(C)CCCNC(=O)C3CCCO3)nc(N)c2cc1OC` (stereo not given), the Potency entry was “inactive”. As for `COc1ccc(-c2nc3ccc(C4=NNC(=O)CC4C)cc3[nH]2)cc1` (stereo not given), the Potency entry was “inactive”. As to `NCc1ccccc1Sc1ccccc1CO`, the Potency entry was “inactive”. Take `CCCCCCCCO[C@@H]1O[C@H](CO)[C@@H](O)[C@H](O)[C@H]1O`: the Potency entry was “inactive”. For `CCOC(=O)Cc1cccc2ccccc12`, the Potency entry is “inactive”. For `O=C1OC(CN2CCOCC2)CN1/N=C/c1ccc([N+](=O)[O-])o1` (stereo not given), the Potency result was “inactive”. With `CCCCC(=O)OCC(=O)[C@H]1[C@H](C)C[C@H]2[C@@H]3C[C@H](F)C4=CC(=O)C=C[C@]4(C)[C@@]3(F)[C@@H](O)C[C@@]21C`, the Potency result was “inactive”. For the compound `CO[C@@H]1[C@H](OC(=O)/C=C/C=C/C=C/C=C/C(=O)O)CC[C@]2(CO2)[C@H]1[C@@]1(C)O[C@@H]1CC=C(C)C`, the Potency entry was “inactive”. Regarding `CCC(C)c1cc(C(C)(C)C)c(O)c(C(C)(C)C)c1` (stereo not given), the Potency entry was “inactive”. Turning to `C[C@H](CCC(=O)O)[C@H]1CC[C@H]2[C@@H]3CC[C@@H]4C[C@H](O)CC[C@]4(C)[C@H]3C[C@H](O)[C@]12C`, the Potency result is “inactive”. Take `CCOc1ccc(N=Nc2ccc(/C=C/c3ccc(N=Nc4ccc(OCC)cc4)cc3S(=O)(=O)O)c(S(=O)(=O)O)c2)cc1`: the Potency entry was “inactive”.

Take `COc1cc2nc(N3CCN(C(=O)C4COc5ccccc5O4)CC3)nc(N)c2cc1OC` (stereo not given): the Potency entry is “inactive”.

As for `O=C(O)C1(C(=O)Nc2ccc(Cl)cc2Cl)CC1`, the Potency result is “inactive”. As for `C[C@@H](c1ncncc1F)C(O)(Cn1cncn1)c1ccc(F)cc1F` (stereo not given in full), the Potency entry is “inactive”. Turning to `CCCOC(C(=O)OC1CCN(C)CC1)(c1ccccc1)c1ccccc1`, the Potency entry is “inactive”. In the case of `CN(C)C(=O)NC1(c2ccccc2)CCN(CC[C@@]2(c3ccc(F)c(F)c3)CN(C(=O)c3ccccc3)CCO2)CC1`, the Potency result was “inactive”. Regarding `OC(CN1CCC(Cc2ccc(F)cc2)CC1)c1ccc(Cl)cc1` (stereo not given), the Potency entry was “inactive”. On to `O=C(O)c1nc(Cl)c(Cl)c(Cl)c1Cl`, for which the Potency result was “inactive”. Same read-out and setting: with `CCCCCCCCCCO[C@@H]1O[C@H](CO)[C@@H](O)[C@H](O)[C@H]1O` the entry was “inactive”; with `Nc1cccc([N+](=O)[O-])c1`, “inactive”.
